{
  "source": "PubChem BioAssay",
  "data": [
    {"system": "not listed separately", "experiment": "probe aLAP1 signal on lysate-treated microarray – cell lysate, small-molecule microarray, COS7 lysate, primary screen (AID 1124);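 also: lysate comes from COS7 cells expressing LAP1 and is applied at 0.3 µg/mL; score merges spot fluorescence near 667 nm with signal-to-noise over triplicate slides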", "details": "probe aLAP1, fluorescence, higher = more signal", "values": [
      {"smiles": "CCCC[C@@H]1C[C@H]1[C@@H](NC(=O)c1cccs1)c1ccc(-c2ccccc2)cc1", "composite z-score": -0.202},
      {"smiles": "COC(=O)[C@@]1(Cc2ccc(OC)cc2)[C@H]2c3cc(C(=O)N4CCCC4)n(Cc4ccc(O)c(OC)c4)c3C[C@H]2CN1C(=O)c1ccccc1", "composite z-score": 1.09},
      {"smiles": "[N-]=[N+]=NCc1ccccc1C[C@]1(C(N)=O)COC(c2ccc(OCCCO)cc2)=N1", "composite z-score": 1.29},
      {"smiles": "C=C(COC)C(=O)CC[C@@H](OC(C)=O)c1ccc(CO)o1", "composite z-score": -0.311},
      {"smiles": "O=C1c2ccccc2[C@](Cc2ccccc2I)(C(=O)NCCN2CCOCC2)[C@H](c2ccc(CO)cc2)N1Cc1ccccc1Cl", "composite z-score": 0.754},
      {"smiles": "COCCCNC(=O)[C@]1(CCC(=O)OC(C)(C)C)N=C(c2ccc(OCCCO)cc2)O[C@@H]1c1ccccc1CN=[N+]=[N-]", "composite z-score": 1.8},
      {"smiles": "C=CCNC(=O)[C@@H]1[C@H]2C(=O)O[C@H](c3ccccc3)[C@H](c3ccccc3)N2[C@H](c2ccc(OCCO)cc2)[C@@]12C(=O)Nc1ccc(C#CCC(C(=O)OC)C(=O)OC)cc12", "composite z-score": 0.978},
      {"smiles": "COc1cc2c(cc1OC)CN(C(=O)[C@@H]1[C@H]3C(=O)O[C@H](c4ccccc4)[C@H](c4ccccc4)N3[C@H](c3ccccc3OCCO)[C@@]13C(=O)Nc1ccc(C#CCCO)cc13)CC2", "composite z-score": 0.681},
      {"smiles": "C=CCC(OC(C)=O)[C@@H]1[C@@H](N(Cc2cc3ccccc3o2)C(=O)c2cccc3ccccc23)c2cc(OCCCO)ccc2N1C(=O)c1ccc(-c2ccccc2)cc1", "note": "(some centres undefined)", "composite z-score": -0.187},
      {"smiles": "COC(=O)[C@@]1(Cc2ccc(F)cc2)[C@H]2c3cc(C(=O)N4CCCC4)n(CCCNc4ncc(C(F)(F)F)cc4Cl)c3C[C@H]2CN1C(=O)c1ccccc1", "composite z-score": -0.252},
      {"smiles": "CC(C)N1C(=O)c2ccccc2[C@](C)(C(=O)NCCN2CCOCC2)[C@@H]1c1ccc(CO)cc1", "composite z-score": 0.385},
      {"smiles": "CC(C)C(=C=CC[C@@H](O)c1ccc(OCCO)cc1)C[C@@H](O)c1ccccn1", "composite z-score": 0.33},
      {"smiles": "CO[C@H]1O[C@H](CO)[C@@H](OC(=O)Nc2ccc(Oc3ccccc3)cc2)[C@H](OC(=O)Nc2ccc3c(c2)OCO3)[C@H]1OC(=O)Nc1ccc2c(c1)OCO2", "composite z-score": 0.763},
      {"smiles": "C=CCOC(=O)[C@H]1[C@@H]2C(=O)O[C@@H](c3ccccc3)[C@@H](c3ccccc3)N2[C@@H](c2ccc(OCCOC(=O)[C@@H]3C[C@@H]4C(=O)N[C@@H](CC(C)C)C(=O)N4[C@@H]3c3ccc(O)cc3)cc2)[C@]12C(=O)Nc1ccccc12", "composite z-score": 0.545},
      {"smiles": "O=C(c1ccccc1)N1C(=O)[C@]2(COC(c3ccc(OCCCO)cc3)=N2)Cc2ccccc21", "composite z-score": 0.771},
      {"smiles": "CCCc1cc2c(n1Cc1cc(F)cc(F)c1)C(C)C1CN(C(=O)c3ccccc3)C(C)(C(=O)OC)C21", "note": "(centres undefined)", "composite z-score": 1.07},
      {"smiles": "O=C(c1ccccc1)N1C(=O)[C@@]2(Cc3ccccc31)N=C(c1ccc(OCCCO)cc1)O[C@H]2c1ccccc1", "composite z-score": 1.22},
      {"smiles": "CO[C@H]1O[C@H](CO)[C@@H](OC(=O)Nc2ccccc2)[C@H](OC(=O)Nc2ccccc2)[C@@H]1OC(=O)Nc1ccccc1", "composite z-score": 0.947},
      {"smiles": "COc1ccc(CCNC(=O)[C@@]2(Sc3ccc(C)cc3)CC(=O)N(C3Cc4ccccc4C3)[C@@H]2c2ccc(CO)cc2I)cc1", "composite z-score": -0.286},
      {"smiles": "CCCCCN1CC=CC23O[C@@H]4C=CCCOC(=O)C4[C@H]2C(=O)N(CCCCCO)[C@@H]3C1=O", "note": "(some centres undefined)", "composite z-score": 0.57},
      {"smiles": "COc1cc2c(cc1OC)CN(C(=O)[C@H]1[C@@H]3C(=O)O[C@@H](c4ccccc4)[C@@H](c4ccccc4)N3[C@@H](c3ccc(O)cc3)[C@]13C(=O)Nc1ccc(C#CCCO)cc13)CC2", "composite z-score": 0.127},
      {"smiles": "CN1C=C(C(=O)OCCS(C)(=O)=O)C(C(=O)OCCS(C)(=O)=O)=CC(c2ccc(CO)cc2)=CC1C1CC1", "note": "(centres undefined)", "composite z-score": 0.901},
      {"smiles": "C=C[C@H](CO[Si](CC)(CC)CC)N(Cc1ccc(OC(C)=O)c(OC)c1)S(=O)(=O)c1ccc(Br)cc1", "composite z-score": 0.897},
      {"smiles": "C[N+](C)(C)CCCCCCNC(=O)[C@@H]1C[C@@H]2C(=O)N[C@@H](Cc3ccccc3)C(=O)N2[C@@H]1c1cccc(OCCO)c1", "composite z-score": 0.591},
      {"smiles": "NC(=O)[C@@H]1[C@H]2C(=O)O[C@H](c3ccccc3)[C@H](c3ccccc3)N2[C@H](c2ccc(O)cc2)[C@@]12C(=O)Nc1ccccc12", "composite z-score": 0.691},
      {"smiles": "C=C(CCCC)/C(=C/C[C@@H](OC(C)=O)c1ccc(OCCO)cc1)c1cnc2ccccc2c1", "composite z-score": 0.35}
    ]},
    {"system": "Sam68 (KHDRBS1)", "experiment": "compounds binding KHDRBS1 protein – biochemical, small-molecule microarray, 635 nm fluorescence, primary screen (AID 1125);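 also: score merges 667 nm channel intensity with signal to noise over triplicate slides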", "details": "higher = more signal", "values": [
      {"smiles": "CC(C)=CCN[C@H](CO)c1ccccc1", "composite z-score": -0.127},
      {"smiles": "CCCC#C[Si](O[C@H](CC)c1cn(Cc2cccc(Cl)c2)nn1)(C(C)C)C(C)C", "composite z-score": 1.18},
      {"smiles": "C=CCOC(=O)[C@H]1[C@@H]2C(=O)O[C@@H](c3ccccc3)[C@@H](c3ccccc3)N2[C@@H](c2ccc(OCCOC(=O)[C@H]3C[C@H]4C(=O)N[C@@H](CCCCNC(C)=O)C(=O)N4[C@H]3c3cccc(OCCO)c3)cc2)[C@]12C(=O)Nc1ccccc12", "composite z-score": 1.25},
      {"smiles": "C=C(COC)/C(=C/C[C@@H](OC(=O)c1ccncc1)c1ccc(CO)o1)c1cc(C(=O)OC)ccc1OC", "composite z-score": 1.31},
      {"smiles": "CC(C)C(=C=CC[C@@H](O)c1ccc(OCCO)cc1)C[C@@H](O)COCc1ccccc1", "composite z-score": 1.19},
      {"smiles": "CCCCCCc1nc(-c2cc(C)c(OC)c(C)c2)cc2c1[Si](C(C)C)(C(C)C)OC2", "composite z-score": 0.363},
      {"smiles": "COc1cc2c(cc1O)C(C1CC1)N(Cc1sc3ccccc3c1Cl)CC2", "note": "(centres undefined)", "composite z-score": 0.888},
      {"smiles": "COCCOC(=O)N1C(=O)[C@@]2(c3cc(C#CCC(C(=O)OC)C(=O)OC)ccc31)[C@H](C(=O)N1CCN(c3ncccn3)CC1)[C@H]1C(=O)O[C@H](c3ccccc3)[C@H](c3ccccc3)N1[C@@H]2c1ccccc1OCCO", "composite z-score": 1.29},
      {"smiles": "C[C@H]1NC(=O)[C@@]23C(=O)N[C@@H](Cc4ccccc4)C2[C@H](C)[C@@]2(C)O[C@H]2C3/C=C/C/C=C\\CNC(=O)[C@@H]2CCCN2C1=O", "note": "(some centres undefined)", "composite z-score": 0.574},
      {"smiles": "CCOC(=O)C[C@H]1[C@H](OC(=O)c2ccc(C(=O)c3ccccc3)cc2)[C@@H](NC(=O)c2ccc3ccccc3n2)c2cc(OCCCO)ccc2N1C(=O)c1ccccc1", "composite z-score": 1.29},
      {"smiles": "CCCC[C@@H]1C[C@H]1[C@@H](NC(=O)c1cccs1)c1ccc(-c2ccccc2)cc1", "composite z-score": 0.393},
      {"smiles": "COC(=O)[C@@]1(Cc2ccc(OC)cc2)[C@H]2c3cc(C(=O)N4CCCC4)n(Cc4ccc(O)c(OC)c4)c3C[C@H]2CN1C(=O)c1ccccc1", "composite z-score": 0.535},
      {"smiles": "[N-]=[N+]=NCc1ccccc1C[C@]1(C(N)=O)COC(c2ccc(OCCCO)cc2)=N1", "composite z-score": 0.48},
      {"smiles": "C=C(COC)C(=O)CC[C@@H](OC(C)=O)c1ccc(CO)o1", "composite z-score": 0.298},
      {"smiles": "O=C1c2ccccc2[C@](Cc2ccccc2I)(C(=O)NCCN2CCOCC2)[C@H](c2ccc(CO)cc2)N1Cc1ccccc1Cl", "composite z-score": 1.31},
      {"smiles": "COCCCNC(=O)[C@]1(CCC(=O)OC(C)(C)C)N=C(c2ccc(OCCCO)cc2)O[C@@H]1c1ccccc1CN=[N+]=[N-]", "composite z-score": 1.3},
      {"smiles": "C=CCNC(=O)[C@@H]1[C@H]2C(=O)O[C@H](c3ccccc3)[C@H](c3ccccc3)N2[C@H](c2ccc(OCCO)cc2)[C@@]12C(=O)Nc1ccc(C#CCC(C(=O)OC)C(=O)OC)cc12", "composite z-score": 1.29},
      {"smiles": "COc1cc2c(cc1OC)CN(C(=O)[C@@H]1[C@H]3C(=O)O[C@H](c4ccccc4)[C@H](c4ccccc4)N3[C@H](c3ccccc3OCCO)[C@@]13C(=O)Nc1ccc(C#CCCO)cc13)CC2", "composite z-score": 1.29},
      {"smiles": "C=CCC(OC(C)=O)[C@@H]1[C@@H](N(Cc2cc3ccccc3o2)C(=O)c2cccc3ccccc23)c2cc(OCCCO)ccc2N1C(=O)c1ccc(-c2ccccc2)cc1", "note": "(some centres undefined)", "composite z-score": 0.195},
      {"smiles": "COC(=O)[C@@]1(Cc2ccc(F)cc2)[C@H]2c3cc(C(=O)N4CCCC4)n(CCCNc4ncc(C(F)(F)F)cc4Cl)c3C[C@H]2CN1C(=O)c1ccccc1", "composite z-score": 0.541},
      {"smiles": "CC(C)N1C(=O)c2ccccc2[C@](C)(C(=O)NCCN2CCOCC2)[C@@H]1c1ccc(CO)cc1", "composite z-score": 0.359},
      {"smiles": "CC(C)C(=C=CC[C@@H](O)c1ccc(OCCO)cc1)C[C@@H](O)c1ccccn1", "composite z-score": 0.726},
      {"smiles": "CO[C@H]1O[C@H](CO)[C@@H](OC(=O)Nc2ccc(Oc3ccccc3)cc2)[C@H](OC(=O)Nc2ccc3c(c2)OCO3)[C@H]1OC(=O)Nc1ccc2c(c1)OCO2", "composite z-score": 1.3},
      {"smiles": "C=CCOC(=O)[C@H]1[C@@H]2C(=O)O[C@@H](c3ccccc3)[C@@H](c3ccccc3)N2[C@@H](c2ccc(OCCOC(=O)[C@@H]3C[C@@H]4C(=O)N[C@@H](CC(C)C)C(=O)N4[C@@H]3c3ccc(O)cc3)cc2)[C@]12C(=O)Nc1ccccc12", "composite z-score": 1.29},
      {"smiles": "O=C(c1ccccc1)N1C(=O)[C@]2(COC(c3ccc(OCCCO)cc3)=N2)Cc2ccccc21", "composite z-score": 1.29},
      {"smiles": "CCCc1cc2c(n1Cc1cc(F)cc(F)c1)C(C)C1CN(C(=O)c3ccccc3)C(C)(C(=O)OC)C21", "note": "(centres undefined)", "composite z-score": 1.22},
      {"smiles": "O=C(c1ccccc1)N1C(=O)[C@@]2(Cc3ccccc31)N=C(c1ccc(OCCCO)cc1)O[C@H]2c1ccccc1", "composite z-score": 1.31},
      {"smiles": "CO[C@H]1O[C@H](CO)[C@@H](OC(=O)Nc2ccccc2)[C@H](OC(=O)Nc2ccccc2)[C@@H]1OC(=O)Nc1ccccc1", "composite z-score": 1.3},
      {"smiles": "COc1ccc(CCNC(=O)[C@@]2(Sc3ccc(C)cc3)CC(=O)N(C3Cc4ccccc4C3)[C@@H]2c2ccc(CO)cc2I)cc1", "composite z-score": 0.608},
      {"smiles": "CCCCCN1CC=CC23O[C@@H]4C=CCCOC(=O)C4[C@H]2C(=O)N(CCCCCO)[C@@H]3C1=O", "note": "(some centres undefined)", "composite z-score": -1.22},
      {"smiles": "COc1cc2c(cc1OC)CN(C(=O)[C@H]1[C@@H]3C(=O)O[C@@H](c4ccccc4)[C@@H](c4ccccc4)N3[C@@H](c3ccc(O)cc3)[C@]13C(=O)Nc1ccc(C#CCCO)cc13)CC2", "composite z-score": 1.24},
      {"smiles": "CN1C=C(C(=O)OCCS(C)(=O)=O)C(C(=O)OCCS(C)(=O)=O)=CC(c2ccc(CO)cc2)=CC1C1CC1", "note": "(centres undefined)", "composite z-score": 0.449},
      {"smiles": "C=C[C@H](CO[Si](CC)(CC)CC)N(Cc1ccc(OC(C)=O)c(OC)c1)S(=O)(=O)c1ccc(Br)cc1", "composite z-score": 1.29}
    ]}
  ]
}
